CFTR F508del cor: correctors of CFTR F508del function in bronchial epithelial cells; activity (quench increase), % at 7.58 µM; CFBE cells, YFP halide quenching; stimulated with forskolin plus potentiator P3; % fluorescence drop versus neutral controls; actives 0.36% (n = 350,000);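 active = mean added fluorescence quench of at least 8% versus neutral control, with both replicates also reaching 8%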;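 note: cells transiently co-express mutant CFTR-F508del with the halide-sensitive YFP; corrector assay measuring rescue of mutant channel to the surface after 24 h compound exposure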
EWS-Fli block: blocks EWS/Fli oncoprotein-driven transcription; inhibition, % at 12.6 µM; A673 NR0B1-luciferase reporter, viability-normalised; actives 0.67% (n = 350,000);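 active = mean inhibition of at least 50% after viability correction, with every replicate also passing that limit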;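 note: firefly luciferase signal divided by Alamar Blue viability fluorescence both relative to DMSO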
LGR2 antag: Drosophila LGR2 receptor signaling inhibition; actives 0.35% (n = 380,000); HEK293 LGR2, CRE-luciferase, bursicon-stimulated, 4 h; inhibition, % at 9.99 µM;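 active = drop in luminescence signal, shown as inhibition above about 50% in the replicate tests, limit read from the data, passing the limit was not always enough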;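 note: agonist challenge used bursicon conditioned medium at about half maximal strength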
PAX8 inh HTS: inhibitors of PAX8 transcriptional activity in RMG-I cells | RMG-I TPO-luciferase reporter, SteadyGlo, 24 h | inhibition, % at 12.6 µM | actives 1.2% (n = 360,000) | AID 652154;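 active = mean replicate inhibition at least 60% with every replicate also reaching 60%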;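 note: luciferase light reporting Pax8 driven TPO promoter activity; plate controls were median of neutral control wells for no effect and mitoxantrone controls for full effect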
Numbers without * were called inactive; ? = inconclusive; · = no result given. This is a sample that favours compounds with a hit; in the whole collection about 1.8% have one here.

SMILES	CFTR F508del cor	EWS-Fli block	LGR2 antag	PAX8 inh HTS
C[C@@H]1CN([C@H](C)CO)C(=O)c2cc(NC(=O)Nc3ccc(C(F)(F)F)cc3)ccc2O[C@@H](C)CCCCO[C@H]1CN(C)Cc1ccc(C(F)(F)F)cc1	5	13	13	19
CC1CCN(c2c(NCc3ccc(C(=O)N4CCc5ccccc54)cc3)c(=O)c2=O)CC1	-6	53*	·	23
CC(=O)NC(=Cc1ccccc1)C(=O)N1CCCC1C(=O)O (configuration not stated)	-6	2	6	7
O=C(OCCN1C(=O)c2cccc3c(N4CCOCC4)ccc(c23)C1=O)c1ccccc1Cl	·	·	76*	9
C=CC[C@@H](CC(=O)N(CCO)Cc1ccccc1)C(=O)N[C@H](COC(=O)[C@H](CC=C)CC(=O)OC(C)(C)C)Cc1c[nH]c2ccccc12	8.5*	6	22	37
CCOc1ccc2c(c1)C(C)=CC(C)(C)N2S(=O)(=O)c1ccc(NC(C)=O)cc1	1	47	-5	88*
CCOc1ccc(NC2=CC(=O)C(=O)c3ccccc32)cc1	0	12	-20	49
COc1ccccc1[C@]1(C)ON(c2ccccc2C(F)(F)F)C1=O	-1	1	37	48
COc1ccc(C(NC(C)=O)c2cc(Cl)c3cccnc3c2O)cc1OC (configuration not stated)	4	10	-11	18
O=C(O)c1cc(S(=O)(=O)Nc2cccc(S(=O)(=O)N3CCCC3)c2)ccc1Cl	0	-1	1	-3
C[C@@H]1CN([C@H](C)CO)C(=O)c2cc(NC(=O)Nc3ccc(C(F)(F)F)cc3)ccc2O[C@@H]1CN(C)C(=O)Nc1ccc2c(c1)OCO2	1	-1	28	·
COc1ccc(C2C(C#N)=C(N)Oc3c2ccc2cccnc32)cc1OC (configuration not stated)	5	26	-17	86*
CCN(C(C)=O)c1cnc(C=NNC(N)=S)c2ccccc12	3	4	15	16
O=C(c1ccccc1)C1OC1C(=O)c1ccccc1 (configuration not stated)	-6	1	7	72*
N#C[C@@H]1[C@@H](c2ccc(-c3cccc(F)c3)cc2)[C@H](CO)N1C(=O)NC1CCCC1	1	8	23	89*
CCCCN1C(=O)/C(=C/C=C2\Oc3ccccc3N2CC)SC1=S	17*	-35	39	-5
CCN(CC)S(=O)(=O)c1ccc(NC(=O)C2CC(=O)N(c3ccc4c(c3)OCCO4)C2)cc1 (configuration not stated)	15*	14	7	3
CC(Oc1ccc(Cl)cc1)C(=O)Nc1cccc(S(=O)(=O)N2CCOCC2)c1 (configuration not stated)	-4	7	-7	16
O=C(c1[nH]c(C(F)(F)F)nc1-c1ccccc1)N1CCN(c2cccc(C(F)(F)F)n2)CC1	-1	55*	-4	23
COC(=O)C1=C(C)N(Cc2ccccc2C(F)(F)F)C(=NCc2ccc(C(F)(F)F)cc2)NC1c1ccc(C(F)(F)F)cc1 (configuration not stated)	3	-4	-12	10
COC(=O)[C@@H]1Cc2c([nH]c3ccccc23)C(C)(C)N1C(=O)CCl	-5	58*	19	112*
CC1=C/C(=C(/c2cc(C)c(O)c(Br)c2)c2ccccc2S(=O)(=O)O)C=C(Br)C1=O	3	-32	6	77*
CCOC(=O)c1sc(NC(=O)c2cc3ccccc3o2)nc1C	-2	87*	-69	-1
CN(c1ccccc1)S(=O)(=O)c1cccc(NC(=O)c2cc(=O)c3ccccc3o2)c1	·	16	67*	-10
COc1c(O[C@@H]2O[C@H](CO)[C@@H](O)[C@H](O)[C@H]2O)cc2c(c1OC)-c1ccc(SC)c(=O)cc1C(NC(C)=O)CC2 (some centres not stated)	14*	6	11	-3
SMILES	CFTR F508del cor	EWS-Fli block	LGR2 antag	PAX8 inh HTS
N/C(=N\OC(=O)c1cccc(F)c1)c1ccccn1	1	29	?	20
Cc1cc(=O)oc2ccc(OC(=O)CN3C(=O)c4cccc([N+](=O)[O-])c4C3=O)cc12	·	4	·	147*
CCCCN(C(=O)c1cc(S(=O)(=O)N2CCCCC2)ccc1Cl)c1c(N)n(CC(C)C)c(=O)[nH]c1=O	10*	5	-24	-3
CCOc1ccc2c(c1)C(C)=CC(C)(C)N2S(=O)(=O)c1ccc(F)cc1	10*	62*	7	44
CSC1=N/C(=C\c2c(F)cccc2Cl)C(=O)S1	·	·	15	16
COC(=O)C(CC#Cc1ccc2c(c1)[C@]1(C(=O)N2)[C@H](c2ccccc2OCCO)N2[C@H](c3ccccc3)[C@H](c3ccccc3)OC(=O)[C@H]2[C@@H]1C(=O)N1CCc2cc(OC)c(OC)cc2C1)C(=O)OC	0	56*	·	-14
CCOC(=O)c1ccc(NC(=O)COc2coc(CN3CCc4ccccc43)cc2=O)cc1	-4	2	14	9
COc1ccc(-c2csc(N3CCC(C(N)=O)CC3)n2)cc1	-1	-22	-30	-92
O=C(NC1Cc2ccccc2C1)[C@@H]1N[C@@H]2c3cccc(=O)n3C[C@@H]2[C@H]1CO	·	0	-2	2
CC(C)(C)c1ccc(CSc2nnc(-c3ccccc3NC(=O)c3ccccc3)o2)cc1	·	·	5	-22
CC(C)C[C@H](NC(=O)c1[nH]cnc1C(=O)N[C@H](C)c1ccccc1)C(=O)OCc1ccccc1	0	0	12	-16
CN(C)c1ccc(-c2nn3c(-c4ccccc4Cl)nnc3s2)cc1	·	·	·	44
Cc1nn(-c2ccc(NC(=O)c3ccncc3)cc2)c(C)c1Cl	2	0	12	28
CCCNC(=O)COC(=O)/C=C/c1ccc2c(c1)OCO2	3	3	-11	69*
Cc1c(OCC(=O)NCCN2CCOCC2)ccc2c3c(c(=O)oc12)CCC3	11*	1	-11	-16
CCOc1ccc(S(=O)(=O)N2CCOCC2)cc1NC(=O)CN1C(=O)NC(CC)(c2ccccc2)C1=O (configuration not stated)	-3	·	0	·
CCCCC[C@@H](C)N1C[C@H](COCc2ccccc2)Oc2cc(N3CC[C@@H](N(C)C)C3)ccc2S1(=O)=O	1	42	24	84*
COCC(C)n1c(C)cc(C(=O)CSc2nnnn2C2CCCC2)c1C (configuration not stated)	-1	-12	-13	-112
COc1cccc(S(=O)(=O)Nc2ccc3c(c2)C(=O)N(C)[C@H]2CC[C@H](CC(=O)Nc4ccc(C(C)C)cc4)O[C@@H]2CO3)c1	1	11	-17	66*
